Bioassay records (PubChem)
Pf Dd2 growth = Plasmodium falciparum Dd2 growth inhibition. P. falciparum Dd2 growth, SYBR Green, 72 h. Potency, µM (series often up to 28.9 µM), inactives show top-dose activity, negative = inhibition, usual class: inhibitors. hit rate 4.3% among 120,000. AID 1347417; active means well fitted inhibition curve with a large enough effect;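 further: plate controls were DMSO vehicle for no effect and reference drug for full effect; nearly all actives have a fitted effect of over 65% in size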
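Readout: SYBR Green fluorescence, 485 nm excitation, 535 nm emission, after ~16 h lysis at 37C. Before that, Dd2-infected red cells (2.5% hematocrit) grew 72 h with compound, 29 uM top final concentration.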
* hit, by the source's call; i = inactive; [ ] = another dose, or the depositor's remark. The full list was thinned out, with hits kept by preference. Potency means the concentration at half of the fitted maximal effect.

SMILES	Pf Dd2 growth
Cc1ccc(NC(=O)/C(C#N)=C\c2ccc(Cl)cc2Cl)cc1C	8%
COc1ccc(CCC(=O)N2CCC(C(=O)N3CCCCCCNC(=O)CC3)CC2)cc1	i
CCCN(CC1CCOC1)S(=O)(=O)c1ccc(OC)c(Cl)c1 (centres undefined)	i[5.79 µM]
CCN(CC)CCNC(=O)C1CCCN(c2nnc(C)c3c(C)n(-c4ccc(Cl)cc4)nc23)C1 (centres undefined)	11µM*
O=C(CCC1CCCC1)N1CCC2(CC1)CC(N(Cc1ccc(F)cc1)C1CC1)CCO2 (centres undefined)	3.5µM*
COc1ccc(CN2C[C@H]3CN(C(=O)NCc4ccccc4)CCN3C2=O)cc1	i
CCCNC(=O)N1CCCCCC1CN1CCC(OC)CC1 (centres undefined)	i
COc1ccc(OC)c(NC(=O)Cn2cc(C(=O)c3ccc(Cl)cc3)c(=O)c3cc(OC)ccc32)c1	8.9µM*
CC(C)(C)CC(=O)NC[C@H]1OC[C@@H](NC2CCC2)[C@@H]1O	i
Cc1ccc(CNC(=O)c2cc3cn(C(C)C)cc3s2)o1	i
COc1ccc(-c2cc(-c3ccc(F)cc3OC)cn3cncc23)cc1	6.3µM*
CCOC(=O)C1=CN(CC(=O)Nc2c(C)cccc2C)S(=O)(=O)N=C1C	17%
Cc1cnc(C(=O)NC2C[C@H]3CC[C@@H](C2)N3C(=O)c2ccc(C)c(C)c2)cn1 (some centres undefined)	i
COCc1nncn1C1CCN(S(=O)(=O)c2ccc(F)c(Cl)c2)CC1	3%
COc1ccc(CN2C=C(C(=O)OCc3noc(-c4ccccc4F)n3)C(C)=NS2(=O)=O)cc1	-18%
CCC(=O)NCc1cc2c(nc1OC)CN(C1CCCC1)C2=O	-7%
CCSc1nc(-c2ccccc2)nc2c1Cc1c(CO)cnc(C)c1O2	11%
CNC(=O)c1ccc(CNc2cc(C3CC(O)C3)nc(N)n2)o1 (centres undefined)	-8%
COc1ccc(C2C=C(c3ccccc3)Nc3nc(NC(=O)c4cccc([N+](=O)[O-])c4)nn32)cc1 (centres undefined)	8.9µM*
Cn1nc(C(=O)N2C[C@@H](Oc3cccnc3)C[C@H]2C(N)=O)c2ccccc21	6%
O=[S+]([O-])(c1ccccc1)N1CCn2c(nnc2-c2ccncc2)C1	-20%[44.1 µM]
O=Cc1cccc(N2CCN(C(=O)N3CCOCC3)CC2=O)c1	12%
O=C(Nc1ccc(Cl)cc1)c1cnn2c1NC(c1ccccc1)=CC2c1ccccc1 (centres undefined)	3.2µM*
CCc1noc(C)c1C(=O)N1C[C@@H](C(=O)O)C[C@@H](C(=O)N2CCCC2)C1	4%
COc1ccc(-c2cnc([C@@H]3COCCN3Cc3csnn3)[nH]2)cc1	-20%[44.1 µM]
SMILES	Pf Dd2 growth
CC(C)N1C(=O)C2(CCCCC2)C1C(=O)N1CCCCC1 (centres undefined)	11%
COCCCNC(=O)c1ccc2c(c1)N(Cc1ccccc1F)C(=O)c1ccccc1S2=O (centres undefined)	i
COC1CCC12CCN(Cc1cccnc1)CC2 (centres undefined)	i
COCCn1ncc(N2CCC(C(=O)NCCCN3CCc4ccccc4C3)C2)cc1=O (centres undefined)	i
CCC(C)NC(=O)CN1C(=O)C(c2ccccc2)=NC1(C)C (centres undefined)	34%
O=c1n(-c2ccc(F)cc2F)nc2n1CCN(Cc1ccc(C(F)(F)F)cc1)C2	i
COC[C@@H]1CN(C(=O)c2ncoc2-c2cccc(C)c2)C[C@H]1C(N)=O	5%
O=c1c2ccccc2nc(/C=C/c2ccccc2)n1-c1ccccc1F	i
COc1ccc(C(=O)N2CCC3(CC(C)=NO3)C2)cc1 (centres undefined)	5%[44.1 µM]
COc1ccc(NC(=O)c2sc3nc(C)c(C(=O)Nc4ccc(C)cc4C)c(-c4sccc4C)c3c2N)cc1	3.2µM*
Cc1ccc(C(=O)N2CCC3(C2)NC(=O)c2ccccc2O3)cc1 (centres undefined)	i
COc1ccc(NC(=O)Cc2ccc(N(Cc3ccc(C)cc3)C(=O)c3ccco3)cc2)cc1	4.5µM*
Cc1ccccc1C(=O)NC1CCN(c2cc(-c3ccc(Cl)cc3)[nH]n2)CC1	i
COCCCNC(=O)N1CCC2(CC1)CN(Cc1ccc(OC)cc1)C2=O	3%
Cc1ccc(Cl)cc1NC(=O)C1CCN(c2nnc(C)c3c(C)n(-c4ccccc4)nc23)CC1	i
Cc1cccc(=O)n1CCC(=O)N1CCn2nc(C(O)C3CC3)cc2C1 (centres undefined)	-7%
Cc1ccc(/C=C/c2onc(C)c2S(=O)(=O)N2CCC(C(=O)N3CCN(c4cccc(C)c4)C(C)C3)CC2)cc1 (centres undefined)	i
CC(=O)N1Cc2ccccc2CC2(CCCN2CC2CCOCC2)C1 (centres undefined)	-11%
COc1ccc(C2Cn3cnc(C(=O)N4CCC(C(=O)NCC(C)C)CC4)c3CO2)cc1 (centres undefined)	i
Cc1ccccc1-c1noc(-c2ccc(NCC3CCCO3)c([N+](=O)[O-])c2)n1 (centres undefined)	8%
Cc1ccc(Nc2sc(C(=O)c3ccccc3)c(N)c2C(=O)NC(C)C)cc1	-3%
O=C(COc1ccccc1)NC1CCCc2c1[nH]c1ccccc21 (centres undefined)	i
CN(Cc1ccc2nonc2c1)C(C(=O)O)c1ccc(-c2ccn[nH]2)cc1 (centres undefined)	1%
Cc1nonc1OCCNC(=O)C1CCC(=O)N(CCN2CCOCC2)C1 (centres undefined)	17%
COc1ccc(CN2CCCC(CO)(CC3CC3)C2)c(F)c1 (centres undefined)	13µM*
SMILES	Pf Dd2 growth
O=C(Cc1ccccc1)N1CCC2(CC1)CC(N(Cc1ccccc1)C1CC1)CCO2 (centres undefined)	i
CCc1ccc(C(=O)N2CCC(Oc3ncccc3C(=O)N(C)C)C2)cc1 (centres undefined)	-13%
CCc1ccc(OCC(=O)NCC(c2ccc(Cl)cc2)N2CCOCC2)cc1 (centres undefined)	11µM*
CN(C)S(=O)(=O)CCCN1CCC2(CC1)NC(=O)CC2C(=O)O (centres undefined)	-24%
CN1CC2(CCCN(CC3CC3)C2)c2cc(C(=O)NCCc3ccccc3)ccc21 (centres undefined)	3.2µM*
CSc1nccc(-c2ccccc2CO)n1	-11%
CCOC(=O)C1CCCN(C(=O)CC(c2cccc([N+](=O)[O-])c2)c2c[nH]c3c(CC)cccc23)C1 (centres undefined)	13µM*
Cc1ccc(CNC(=O)CSc2nc3n[nH]c(C)c3c(=N)n2-c2ccccc2Cl)cc1	3.5µM*
CCOc1ccc(C(=O)c2cn(Cc3ccccc3OC)c3cc4c(cc3c2=O)OCCO4)cc1	-13%
Cc1cc(C)cc(Nc2nc3c(S(=O)(=O)c4cccc(Cl)c4)nnn3c3ccsc23)c1	-11%
COc1ccc(OCc2nc(C)c(CCO)c(=O)n2CC(=O)Nc2cccc(OC)c2)cc1	-22%
O=C1NCc2ccccc2CC12CCCN(Cc1ccnc3ccccc13)C2 (centres undefined)	-22%
CCn1nccc1C(=O)N1CC2CC(C1)[C@H]1CCCC(=O)N1C2 (some centres undefined)	10%
CCCC1=Nc2cc(C(=O)NCCc3ccc(OC)c(OC)c3)ccc2Sc2ccc(C)cc21	10µM*
COCCNc1nc2c([S+](=O)([O-])c3cc(OC)ccc3OC)nnn2c2ccccc12	-17%
O=C([C@@H]1COCC(=O)N1Cc1ccccc1)N1CCN(Cc2ccc3c(c2)OCO3)CC1	31%
O=C(Cc1ccsc1)NC1CCc2nnc(C3CC3)n2CC1 (centres undefined)	3%
COc1ccc2nc(CO[C@H]3CN(Cc4cccc(OC)n4)C[C@H]3F)[nH]c2c1	-2%[44.1 µM]
CN(CC1CCOCC1)S(=O)(=O)c1ccc(F)cc1	i
